Laboratory results taken from ChEMBL document CHEMBL3988442, “University of Dundee, Small-Polar-MMV Screening Library” (2021).
Among all 85,000 compounds or so, about 440 (0.52%) showed an effect of 50% or more. Only a selection was taken, and strong results are over-represented in it overall.

Test: In vitro enzyme assay to detect hydrolysis of chlorophenol red-beta-D-[…] directly proportional to the number of Toxoplasma stably expressing beta-galactosidase
Type: functional, organism-based, Toxoplasma gondii
Design: scale not given: in the data most compounds retested in dose-response had high values

| SMILES | Percent Effect (50 µM) [%] | Percent Effect (10 µM) [%] |
| --- | --- | --- |
| O=C(Nc1nncs1)c1cccc(O)c1 | -14.91 | – |
| COC(=O)c1cnc(F)cn1 | 53.27 | – |
| CC(O)CN1CCN(Cc2cccc(C(=O)N(C)C)c2)CC1 (centres undefined) | – | 5.816 |
| Cc1cc(C(=O)NCC(C)C)nn1C | – | 9.135 |
| Cn1nccc1C(=O)Nc1cnn(CC(F)(F)F)c1 | -29.38 | – |
| Cc1cc(C)n(CC(=O)N2CC(C)OCC2(C)C)n1 (centres undefined) | 5.036 | – |
| CCNC(=O)c1cc2ccc(OC)cc2[nH]1 | -0.6946 | – |
| CCOCCCNC(=O)c1cn(CC)nc1C | – | 0.2391 |
| CC(C)OCCN1CCN(C(=O)c2cc[nH]n2)CC1 | -2.714 | – |
| O=C(CN1CCN(CCO)CC1)Nc1ccc(Br)cn1 | 2.183 | – |
| O=C(N1CCOCC1)[C@@]12CCO[C@@H]1CCN(C1CCOCC1)C2.O=C(O)C(F)(F)F | – | 86.48 |
| CCC1=NC(SCC(=O)c2ccccc2)c2cc(CC)sc2N1 (centres undefined) | – | 88.55 |
| Cc1ccc(F)cc1S(=O)(=O)N1C[C@H](C2CC2)[C@@H](N)C1 | 98.86 | – |
| CC(=O)N(C)C1CCNCC1 | -2.944 | – |
| CCc1ccc(NC(=O)C(C)Nc2cccc3c2OCCO3)cc1 (centres undefined) | – | 82.59 |
| CCN(CC)C(=O)CN(C)C(=O)Cc1cccc(F)c1 | 1.744 | – |
| COc1ccc(OCCc2nnc(NC(C)=O)s2)cc1 | – | -4.781 |
| COc1ccc(-c2cc(CNc3ncnc4c3CCNCC4)no2)cc1 | – | 5.898 |
| COc1cccc(-c2cc(C(=O)Nc3nc[nH]n3)[nH]n2)c1 | – | 20.51 |
| CC(NC(=O)c1ccc(Br)cc1)C(=O)N1CCOCC1 (centres undefined) | -8.67 | – |
| CCn1nc(C)c2nnn(CC(=O)Nc3ccccc3)c(=O)c21 | – | 1.414 |
| Cc1scc(-c2nnc(SCC(N)=O)n2C)c1C | -29.64 | – |
| CCNc1ncc(C(=O)N2CCCCC2)s1 | 3.681 | – |

| SMILES | Percent Effect (50 µM) [%] | Percent Effect (10 µM) [%] |
| --- | --- | --- |
| NCCNc1nc2ccccc2s1 | 19.92 | – |
| Cn1nnnc1SCCNC(=O)c1cccc2ccnn12 | – | -7.372 |
| CCCn1nc2c(cc1=O)CN(c1ncnc3sccc13)CC2 | – | 8.636 |
| Cc1cc(C(=O)Nc2cnn(CC(F)(F)F)c2)nc(N(C)C)n1 | – | 54.34 |
| Cc1cc(C(=O)NC(C)c2ccncc2)ncn1 (centres undefined) | 8.375 | – |
| C[C@@H]1CN(C(=O)c2cc(F)cc(C#N)c2)C[C@]1(C)O | 97.61 | – |
| CS(=O)(=O)N1CCN(C(=O)c2cnn3c2OCCC3)CC1 | – | -9.448 |
| CN(Cc1cccnc1)C(=O)c1cccc(Cl)c1 | 11.97 | – |
| COc1c(C)cnc(CN(C)C)c1C | 0.7571 | – |
| O=C([C@@H]1CCO[C@@H]2CCN(CC3CC3)C[C@H]21)N1CCCC1 | – | -7.409 |
| CCC(C)(CC)NC(=O)Nc1cnn(CCOC)c1 | -4.406 | – |
| CC(=O)NCCNC(=O)CC(C)C1CCCCC1 (centres undefined) | -13.76 | – |
| CC(=O)NC(C)C(=O)Nc1ccc2ccccc2c1 (centres undefined) | -30.81 | – |
| CCCN1CCC(Cc2noc(C3CCNC3)n2)CC1 (centres undefined) | 2.055 | – |
| CCc1cccc(NC(=O)C2CCCN(C(C)=O)C2)c1 (centres undefined) | 4.153 | – |
| CC(CCc1ccccc1)NC(=O)CNCCCN(C)C.O=C(O)C(=O)O (centres undefined) | – | -5.52 |
| Oc1cc(C2CCCCN2Cc2cccs2)nc(-c2ccncc2)n1 (centres undefined) | – | -14.06 |
| COCCC(C)Nc1c[nH]nc1-c1ccccn1 (centres undefined) | 4.849 | – |
| CCN(C)C(=O)CNc1ccccc1S(=O)(=O)CC | -2.619 | – |
| NCCCc1nc(-c2ccncc2)cs1 | -3.15 | – |
| O=C(NC1CCc2ccc(F)cc21)c1c[nH]nn1 (centres undefined) | 10.36 | – |
| CCOc1ccc(NC(=O)NC2CCS(=O)(=O)C2)cc1 (centres undefined) | 3.188 | – |
| O=C(NCCc1cccs1)c1cc[nH]n1 | 7.034 | – |

| SMILES | Percent Effect (50 µM) [%] | Percent Effect (10 µM) [%] |
| --- | --- | --- |
| NCCC(=O)N1CCCC1Cc1cccc(F)c1 (centres undefined) | -2.968 | – |
| CNCC(C)CNC(=O)c1ccc(C(N)=O)nc1 (centres undefined) | -13.42 | – |
| NC(=O)CN1CCCN(C(=O)c2ccc(Br)o2)CC1 | -5.913 | – |
| CSCCC(=O)NC(C1CCNCC1)[C@H]1C[C@H](O)C1 (some centres undefined) | 2.303 | – |
| O=C(c1cnsn1)N1CCN(C2CC2)C(=O)C1 | 91.53 | – |
| Cc1nn(C)c2c(=O)n(CC(=O)Nc3cc(Cl)cc(Cl)c3)nnc12 | – | -3.347 |
| Cn1cc(N)c(C(F)(F)F)n1 | -8.221 | – |
| COC1CCN(C(=O)c2cccc(F)c2C)C1 (centres undefined) | 32.95 | – |
| CNC(=O)CS(=O)(=O)Cc1cc(=O)n(C)c(=O)n1C | 9.101 | – |
| CCc1nnc(Nc2cc(C)nc(C3CCN(c4ccncn4)C3)n2)s1 (centres undefined) | – | 84.37 |
| Cc1cc(S(C)(=O)=O)c(C)c(S(=O)(=O)NC2CCCC2)c1 | – | -4.298 |
| COC(=O)c1cnc2c(c(C)nn2C)c1OC | – | 68.54 |
| O=C(Nc1cccc(F)c1)C1CCCN1 (centres undefined) | 7.876 | – |
| COc1ccc(C(=O)NCCCOC(C)c2ccccc2)c(OC)c1 (centres undefined) | – | 61.13 |
| CC1COc2ccccc2N1CC(N)=O (centres undefined) | -5.521 | – |
| Cc1cc(CN2CCC3(CC2)COC(COc2ccccn2)C3)no1 (centres undefined) | – | 96.36 |
| CCN(CCNS(=O)(=O)N1CCOCC1)C(=O)OC(C)(C)C | – | 51.95 |
| CC(=O)c1c(C)cccc1NCC(=O)N(C)C | -19.59 | – |
| CN(C)c1ncccc1N | 1.469 | – |
| CN(CC1CCOC1)C(=O)c1cc(F)ccc1F (centres undefined) | 12.99 | – |
| CCn1nc(C)c2nc(C(C)C)nc(NCCCn3ccnc3)c21 | – | 76.16 |
| COc1c(C(=O)NCC(C)C)nnn1Cc1ccccc1 | – | 74.28 |
| NC1CSc2ccccc21 (centres undefined) | 16.15 | – |

| SMILES | Percent Effect (50 µM) [%] | Percent Effect (10 µM) [%] |
| --- | --- | --- |
| CS(=O)(=O)c1cc(Cl)cc(CN)c1 | -21.93 | – |
| COc1ccc(NC(=O)Cn2nc(C)c(C(C)=O)c2C)cc1 | – | 89.45 |
| Clc1ccc(CSc2cnn[nH]2)s1 | -14.75 | – |
| Cn1cc(NC(=O)CCc2ccccn2)cn1 | -11.54 | – |
| CCN(CC)CCOC1CCNCC1 | -2.471 | – |
| O=C(CCCn1cccn1)N[C@H]1C[C@@H]2OCC[C@H]12 | 16.13 | – |
| CC(N)c1ccc(N2CCCCC2=O)cc1 (centres undefined) | 3.622 | – |
| CC(C)(C)OC(=O)N1CCC(n2cc(N)cn2)CC1 | -15.49 | – |
| CNC(=O)NC(=O)CCN1CCCC(C(F)(F)F)C1 (centres undefined) | -7.84 | – |
| CSCC(CCO)NC(=O)c1coc2ccccc12 (centres undefined) | -6.179 | – |
| CN(CCN)S(=O)(=O)c1cccs1 | -2.794 | – |
| C=C/C=c1\c(=C/C)oc2c(NCc3ccccc3)nc(CC)nc12 | – | 39.81 |
| COc1cccc(NC(=O)Nc2ccc3c(c2)CC(=O)N3)c1 | – | 14.2 |
| Nc1nc(N)nc(CN2CCCC2c2cccs2)n1 (centres undefined) | 61.8 | – |
| CC(O)C(=O)Nc1ccc(Cl)c(OC(F)F)c1 (centres undefined) | -7.05 | – |
| NCc1nc(-c2ccccn2)cs1 | -2.115 | – |
| NCc1cc(Br)c2c(c1)OCO2 | 33.59 | – |
| NCc1cnn(-c2ccc(F)cc2)c1 | 4.484 | – |
| CNC(=O)NC(=O)CCN1CCCC(C)C1 (centres undefined) | 60.28 | – |
| CN(C)C1CCN(S(=O)(=O)c2ncn(C)c2Cl)CC1 | -2.885 | – |
| NCc1cccc(-c2ccccn2)n1 | 73.75 | – |
| Cc1c(NC(=O)c2cccc(Br)c2)c(C(=O)N(C)C)nn1C | – | 13.13 |
| Cc1ccc(CN2Cc3nnn(C)c3C(COCC3CC3)C2)s1.O=C(O)C(F)(F)F (centres undefined) | – | -9.58 |

| SMILES | Percent Effect (50 µM) [%] | Percent Effect (10 µM) [%] |
| --- | --- | --- |
| CNCC(=O)Nc1ccc(C)cc1C(=O)N(C)C | -7.454 | – |
| Cc1cc(C)n(CC2CCCN2CCS(C)(=O)=O)n1 (centres undefined) | – | -2.075 |
| CC(C)(C)OC(=O)N(CCNS(=O)(=O)N1CCOCC1)C1CC1 | – | -6.418 |
| CCn1cc(C(=O)NCCCC(N)=O)c2ccccc21 | -17.15 | – |
| O=C(NCCn1cnc(C2CCCC2)cc1=O)NCc1cccs1 | – | 56.76 |
| CCCc1nc(NCC(=O)N2CCOCC2)c2c(n1)c(C)nn2CC | – | 3.704 |
| Cc1cn2c(n1)C(CNCc1cccc3c1OCO3)CCC2 (centres undefined) | – | 1.818 |
| CCc1nc(C(=O)N2CCOCC2CC(=O)c2ccccc2)c[nH]1 (centres undefined) | – | 0.2818 |
| CC(C)N(C)S(=O)(=O)NCCCN(C)c1ccccc1 | 0.05674 | – |
| O[C@@H]1CN(c2nc3ccccc3s2)CC[C@H]1c1ccc2c(c1)OCO2 | – | 53.23 |
| NC(=O)c1ccccc1COC(=O)c1ccsc1 | 4.513 | – |
| CCNC(=O)NCc1nn(CCN2CCCC2)c(=O)c2ccccc12 | – | 21.21 |
| CC(Sc1n[nH]c(-c2ccccn2)n1)C(=O)N(C)C (centres undefined) | 2.084 | – |
| O=C(Nc1ccccc1N1CCCC1)C1CCOC1 (centres undefined) | 2.349 | – |
| CO[C@H]1[C@@H]2CC[C@H]1CN(c1nc(C)nc3ccsc13)C2 | – | 70.73 |
| CCCOc1ccccc1CCCNc1ncnc2oc(C)nc12 | – | 12.3 |
| CC(C)NC(=O)C(C)n1cncn1 (centres undefined) | 7.173 | – |
| Cc1nc([C@H]2CCCN2)cs1 | 52.58 | – |
| Cn1nc(C(=O)NC2CC2)cc1NC(=O)C1CC1 | – | -1.586 |
| Cc1nn(C)c2c(N3CCN(C)CC3)nc(C3CC3)nc12 | – | 7.951 |
| O=C(CCC1CCCCC1)NCc1c[nH]nn1 | 1.133 | – |
| O=S(=O)(c1ccc2c(c1)OCCO2)N1CCc2ccccc2C1 | – | 3.262 |
